Data taken from the supplement of paper PMC6555819.

system: LXRa homodimer (NR concentration 270 nM); test: PBM binding z-score (relative to random genomic background probes); higher = stronger binding; sequences stand for … in GC…GCGATTGACAGCGTAGAATGAAGG
Method in brief: (§1)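 The probes on custom Agilent 4×180K protein-binding microarrays were double-stranded, with 34-nt variable regions bearing direct-repeat seeds, single-nucleotide variants, half-site ablations and random human genomic background sequences. Incubation lasted 1 h with ligand-free nuclear receptor dimers in PBS pH 7.4, 2% milk, 0.02% Triton X-100, 1 mM DTT, 0.2 mg/mL BSA and 0.4 mg/ml salmon testes DNA. Antibodies against each partner (one per run) detected bound dimers, and fluorescence scans were regression-normalized. Binding z-scores take the random background probes as reference.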

| Sequence | PBM binding z-score |
| --- | --- |
| CCGACTGGGCCAAGGTCATTGATCAGTCAAAGCA | 0.884 |
| CAAACTAGGTCACGCAAGGTCAAAGTCGAATGAC | 7.2 |
| GCTGCTACGTCAGGTTGGTCAGCTAACGGGTACG | -0.592 |
| TCTCGGAGGACAAGAAAGGTCAGAGCTCGACATC | 2.12 |
| ACAATGAGGTTATACGTAGATCAGGGAAGAAAGT | -0.0615 |
| GCGACTGGGGCAAAGCAGGTGACCATAAGGTTGG | -0.835 |
| ACCGAAAGGTCGAGGTGAGTATAGAGAAAGGGAA | -0.000757 |
| ATACCAAGGCGATCGTGAGGTCGTTGATACTAAC | 0.46 |
| TCAGACAGGTGAAGGTAACTCACGTACGCAGTCG | -0.278 |
| TCATATAAGTAAAGGTGAAAGTCGAACGATATGA | -0.151 |
| CGAACTAGGTTATCCAGGACAGTGAATACATTGA | 0.239 |
| GGAACGAGGGCAAGTTGATAGCCGAGTTTGATGG | -0.311 |
| CGAATTAGGTCATCCAGGACAGTGAATACATTGA | 0.829 |
| TGAATGAGGTTATAAGATCAGGGGACGTTGCAAA | -0.106 |
| ATATGTAGGTTAGCGGGTCATTCAGTTTGCGCAT | 0.947 |
| GCTTACGGGTCAAAGGTTATAGCGTGAATAGAAT | 0.631 |
| CAGCCTAGGTCAGGTCCAGTATAGGAGGAACGTT | -0.352 |
| ACTATAAGTTGACTTAGGGCAACCGATACGACGC | 0.287 |
| ATCTTTAGGTAAAGATAGTTCAGTGAATGCAAAT | 0.491 |
| TCTGATAGGTCAACGATGGTCAGCTAATCTGCTA | 0.975 |

| Sequence | PBM binding z-score |
| --- | --- |
| TAGCCTAGGTCATGCGGGCCAGTTTAGTGTCGGC | 0.212 |
| GCGACTGGGGCAAAGCAGCTTACCATAAGGTTGG | -0.698 |
| ATCGAAAGGTGGTGAGGTGAGTATACAGAAAGGC | 0.284 |
| CATGCTAGGTCAATGGTCAGCTAAAGCAGCTCGC | 0.2 |
| TCTCGGAGGACACGAAAGGCCAGAGCTCGACATC | -0.548 |
| AGAACGAGGTCAATGAGTTGATAGCACGGGTGGC | 0.873 |
| CCTTACGGGTCACGAGGTTCTAGCACGACGAGCG | -0.19 |
| CTCGAAAGGTCGGTTCAGGTGAGTATACGGATAA | 0.307 |
| CCTACTGGGCCATTTAGAGGTCATTGATCATATG | 8.57 |
| CGTCCAAGGACAGAGAGGTCAGTGAATGCCGAGT | 1.09 |
| ACAGACAGGTGAGTGAAGGTAAATCAGCTGGACG | -0.654 |
| CGTCCAAGGTGAAAGGTCAGTGAAGAGATGACGG | 0.846 |
| CAAACTAGGTCACAGAGGTCATAGTCCGTGCGTA | 6.94 |
| TAGCCTAGGTCATGGGTCAGTATACCACGCGAAC | 0.898 |
| AACTCTAGGTAAGACTCAGTTCAGTGAAGAACGC | 0.141 |
| TTAATGAGGTTATAAGATCAGGGAACGTTGCAAA | 0.416 |
| CGAACGAGGGCATGAGTTGATAGAAAATGCCGAT | -0.393 |
| CAAACTAGGTCACGAAAGCTCAAAGTCGAATGAC | 0.551 |
| CAAACTAGGTCACTGAGGTCAAAGTCCGTGCGTA | 5.56 |
| CCTTACGGGTCACGAGGTTTTAGCACGACGAGCG | -0.186 |

system: LXRb:RXRa (NR concentration 270 nM, RXRa partner concentration 90 nM); test: as above
Method in brief: as §1

| Sequence | PBM binding z-score |
| --- | --- |
| CCGACTGGGCCAAGGTCATTGATCAGTCAAAGCA | 2.65 |
| CAAACTAGGTCACGCAAGGTCAAAGTCGAATGAC | 7.01 |
| GCTGCTACGTCAGGTTGGTCAGCTAACGGGTACG | -0.968 |
| TCTCGGAGGACAAGAAAGGTCAGAGCTCGACATC | 2.65 |
| ACAATGAGGTTATACGTAGATCAGGGAAGAAAGT | 1.59 |
| GCGACTGGGGCAAAGCAGGTGACCATAAGGTTGG | -0.574 |
| ACCGAAAGGTCGAGGTGAGTATAGAGAAAGGGAA | 2.69 |
| ATACCAAGGCGATCGTGAGGTCGTTGATACTAAC | 0.571 |
| TCAGACAGGTGAAGGTAACTCACGTACGCAGTCG | 0.983 |
| TCATATAAGTAAAGGTGAAAGTCGAACGATATGA | 1.26 |
| CGAACTAGGTTATCCAGGACAGTGAATACATTGA | 0.204 |
| GGAACGAGGGCAAGTTGATAGCCGAGTTTGATGG | 0.355 |
| CGAATTAGGTCATCCAGGACAGTGAATACATTGA | 2.55 |
| TGAATGAGGTTATAAGATCAGGGGACGTTGCAAA | 1.61 |
| ATATGTAGGTTAGCGGGTCATTCAGTTTGCGCAT | 2.45 |
| GCTTACGGGTCAAAGGTTATAGCGTGAATAGAAT | 5.61 |
| CAGCCTAGGTCAGGTCCAGTATAGGAGGAACGTT | 0.578 |
| ACTATAAGTTGACTTAGGGCAACCGATACGACGC | 0.215 |
| ATCTTTAGGTAAAGATAGTTCAGTGAATGCAAAT | 0.995 |
| TCTGATAGGTCAACGATGGTCAGCTAATCTGCTA | 3.31 |

| Sequence | PBM binding z-score |
| --- | --- |
| TAGCCTAGGTCATGCGGGCCAGTTTAGTGTCGGC | 1.71 |
| GCGACTGGGGCAAAGCAGCTTACCATAAGGTTGG | -0.42 |
| ATCGAAAGGTGGTGAGGTGAGTATACAGAAAGGC | 0.389 |
| CATGCTAGGTCAATGGTCAGCTAAAGCAGCTCGC | 1.38 |
| TCTCGGAGGACACGAAAGGCCAGAGCTCGACATC | -0.341 |
| AGAACGAGGTCAATGAGTTGATAGCACGGGTGGC | 4.04 |
| CCTTACGGGTCACGAGGTTCTAGCACGACGAGCG | 3.53 |
| CTCGAAAGGTCGGTTCAGGTGAGTATACGGATAA | 1.74 |
| CCTACTGGGCCATTTAGAGGTCATTGATCATATG | 3.98 |
| CGTCCAAGGACAGAGAGGTCAGTGAATGCCGAGT | 1.72 |
| ACAGACAGGTGAGTGAAGGTAAATCAGCTGGACG | -0.138 |
| CGTCCAAGGTGAAAGGTCAGTGAAGAGATGACGG | 3.61 |
| CAAACTAGGTCACAGAGGTCATAGTCCGTGCGTA | 5.6 |
| TAGCCTAGGTCATGGGTCAGTATACCACGCGAAC | 3.62 |
| AACTCTAGGTAAGACTCAGTTCAGTGAAGAACGC | -0.191 |
| TTAATGAGGTTATAAGATCAGGGAACGTTGCAAA | 1.58 |
| CGAACGAGGGCATGAGTTGATAGAAAATGCCGAT | 0.256 |
| CAAACTAGGTCACGAAAGCTCAAAGTCGAATGAC | 2.56 |
| CAAACTAGGTCACTGAGGTCAAAGTCCGTGCGTA | 5.66 |
| CCTTACGGGTCACGAGGTTTTAGCACGACGAGCG | 3.4 |
